Assay outcomes: PubChem BioAssay, several laboratories
CDK5 inh: inhibitors of human CDK5/p35 kinase | Q00535+Q15078 | Recombinant CDK5/p35, ADP-Glo luminescence, 60 min | inhibition, % at 10 µM | actives 0.01% (n = 330,000) | AID 488839;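 active = highest replicate inhibition of at least 50% and at least 75% of replicates reaching 50%; inconclusive = only one of the two criteria met; inactive = both criteria failed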;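 also: plate controls were DMSO neutral control for no effect and GW8510 at 10 µM for full effect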
dFosB act-1: activators of mouse delta FosB homodimer; P13346; purified delta FosB, TAMRA-CDK5 oligo fluorescence polarization; percent of positive-control signal above neutral wells; activation, % at 25 µM; actives 0.99% (n = 340,000);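 active = mean activation above about 17%, with every replicate also reaching it, limit read from the data, passing the limit was not always enough; inconclusive = only one of the two conditions met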
Target sequence (P13346 whole entry, looked up): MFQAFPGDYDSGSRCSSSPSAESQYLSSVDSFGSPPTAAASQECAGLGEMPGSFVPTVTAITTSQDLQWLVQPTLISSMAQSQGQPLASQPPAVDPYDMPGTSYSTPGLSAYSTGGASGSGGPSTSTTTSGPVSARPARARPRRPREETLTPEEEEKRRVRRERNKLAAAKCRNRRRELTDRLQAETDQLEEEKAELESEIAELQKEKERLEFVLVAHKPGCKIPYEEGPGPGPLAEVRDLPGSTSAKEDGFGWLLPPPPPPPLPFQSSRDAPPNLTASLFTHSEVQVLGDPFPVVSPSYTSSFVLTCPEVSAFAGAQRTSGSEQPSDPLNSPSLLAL
SMARCA2 act: activators of SMARCA2 function | MG213 cells, MMTV-luciferase reporter, dexamethasone, overnight | activation, % at 9.1 µM | actives 1% (n = 370,000); in the data active = activation above about 7.8%;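 also: 0% = vehicle wells and 100% = reference activator wells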
Rtt109 Vps75: C. albicans Rtt109 histone acetyltransferase inhibition | Q5AAJ8 | purified Rtt109/Vps75, ThioGlo CoA-SH fluorescence, 4 h | inhibition, % at 34.9 µM | actives 0.16% (n = 330,000);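 active = inhibition of at least 50% in every replicate; inconclusive = best replicate reaches 50% inhibition but some replicates fall short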
esBAF inh: blocks esBAF chromatin remodeling in mouse ES cells | actives 2% (n = 350,000) | reporter increase, % at 12.5 µM | AID 602393 | Bmi1-luciferase knock-in reporter, 24 h; 100% = twice the neutral-well signal; in the data active = activation above about 40%; inconclusive = no clear call, values can overlap the other calls;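 also: 0% = median of the plate's neutral control wells and 100% = double that signal; a rise in the Bmi1 reporter signal indicates esBAF inhibition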
Dyrk1A ADPGlo: blocks rat Dyrk1A kinase activity | ADP-Glo luminescence, NFATc1 peptide | inhibition, % at 12.5 µM | actives 0.43% (n = 310,000) | AID 504441; in the data active = inhibition above about 50%;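 also: plate controls were vehicle with enzyme for no effect and no enzyme for full effect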
dFosB act-2: activators of mouse delta FosB homodimer DNA binding. purified delta FosB, TAMRA-CDK5 oligo fluorescence polarization; normalised: neutral wells 0, positive control 100. 2,400 tested, under 10 active. activation, % at 24.9 µM. shares compounds with dFosB act-1;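 active = highest replicate activation at or above 34% and every replicate reaching that threshold; inconclusive = meets only one of the two criteria; inactive = meets neither criterion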;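 also: higher polarization means more probe DNA bound by delta FosB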
Numbers without * were called inactive; ? = inconclusive; . = no result given. Only some compounds are listed: those with a hit (about 3.2% of all), similar ones and a draw of the others.

SMILES	CDK5 inh	dFosB act-1	SMARCA2 act	Rtt109 Vps75	esBAF inh	Dyrk1A ADPGlo	dFosB act-2
COC(=O)C(Cc1c[nH]c2ccccc12)NC(=O)c1cncc(Br)c1 (centres undefined)	1	2	0	0	-1	4	.
COc1ccc(-c2cc3c(=O)n(CC(=O)NCc4ccc(F)cc4)ncn3n2)cc1	1	101*	1	-5	16	0	?
COc1ccc(C(=O)CN2CCN(CCN3C(=O)c4cccc5cccc(c45)C3=O)CC2)cc1	1	42*	2	-27	.	-7	7
CNS(=O)(=O)c1ccc(NC(=O)c2cc(-c3ccncc3)nc3ccc(Cl)cc23)cc1	0	69*	-2	-3	.	-5	-1
CC(C)c1ccc(N(C(=O)c2snc(C(N)=O)c2N)C(C(=O)NC2CCCC2)c2ccncc2)cc1 (centres undefined)	-7	40*	4	-5	2	3	-1
Cc1ccccc1-c1cnc2c(c1)C(=O)N([C@H](C)CO)C[C@@H](C)[C@@H](CN(C)C(=O)CN(C)C)O2	.	.	.	.	0	.	.
C[C@@H]1CN([C@@H](C)CO)C(=O)Cc2cc(NS(C)(=O)=O)ccc2O[C@H]1CN(C)C(=O)Nc1ccc(C(F)(F)F)cc1	.	.	.	.	-2	.	.
COc1ccc(Cl)cc1NC(=O)Cn1nnc(C(=O)NCCc2ccc(OC)c(OC)c2)c1N	0	38*	1	-1	1	-3	6
COc1ccc(/C=N/Nc2nc(Nc3ccccc3)nc(N3CCCC3)n2)cc1[N+](=O)[O-]	-2	62*	-1	1	-4	-3	?
O=C(N[C@H]1CC[C@H](CCNS(=O)(=O)c2cccc(Cl)c2)O[C@@H]1CO)c1ccc(F)cc1	.	.	.	.	2	.	.
O=C(NCCN1C(=O)S/C(=C\c2ccccc2Cl)C1=O)C1=COCCO1	-2	-8	-1	-2	.	4	.
C[C@@H]1CCCCO[C@H](CN(C)C(=O)CCC(F)(F)F)[C@H](C)CN([C@H](C)CO)C(=O)c2cc(NS(=O)(=O)c3ccc(F)cc3)ccc2O1	.	.	.	.	-1	.	.
COC(=O)c1ccc2c(=O)n(Cc3ccc(C(=O)NCCCN4CCOCC4)cc3)c(=S)[nH]c2c1	3	29*	-1	18	-5	-1	5
COc1ccc(-c2cc3c(=O)n(CC(=O)Nc4cccc(Cl)c4)ncn3n2)cc1	.	42*	4	-2	23	.	2
CO[C@H]1CN(C)C(=O)c2cc(NC(=O)Nc3ccccc3Cl)ccc2OC[C@H](C)NC[C@H]1C	.	.	.	.	0	.	.
CC(=O)Nc1ccc(NC(=O)COC(=O)c2ccc(S(=O)(=O)N(C)c3ccccc3)cc2)cc1	-4	38*	0	0	-2	0	0
O=C(Cn1cc(C(=O)C2CC2)c2ccccc21)NCc1ccc2c(c1)OCO2	-1	22*	-5	-5	1	0	5
CCCNC(=O)N[C@@H]1C=C[C@@H](CC(=O)NC2CCCCC2)O[C@@H]1CO	.	.	.	.	8	.	.
O=C(N[C@@H]1CC[C@H](CCNC(=O)C2CC2)O[C@H]1CO)c1ccncc1	.	.	.	.	1	.	.
O=[N+]([O-])c1cccc(/C=N/Nc2nc(NCc3ccccc3)nc(N3CCOCC3)n2)c1	0	8	-4	-8	.	-6	.
CCCC(=O)Nc1ccc2c(c1)C(=O)N(C)C[C@@H](OC)[C@H](C)CN(C(=O)c1ccncc1)[C@H](C)CO2	.	.	.	.	-2	.	.
O=C(CO/N=C/c1c(Cl)cccc1Cl)NNC(=O)c1ccc(Cl)cc1	-1	0	-4	-8	-7	-11	.
O=C(Nc1cccc(Cl)c1)N1CCCCCC1	1	-6	1	-4	28	-5	.
COc1ccc(-c2cc(C(=O)Nc3ccccc3N3CCOCC3)c3ccccc3n2)cc1OC	2	27*	5	-4	-1	-5	-1
O=C(NCc1ccc(F)cc1)c1ccc2c(=O)n3c(nc2c1)CCCCC3	0	-5	-1	-2	7	10	.
SMILES	CDK5 inh	dFosB act-1	SMARCA2 act	Rtt109 Vps75	esBAF inh	Dyrk1A ADPGlo	dFosB act-2
Oc1oc(-c2ccccc2Br)nc1C=Nc1ccc(Br)cn1	2	47*	2	0	0	-3	-2
CC=Cc1ccc2n(c1=O)C[C@H]1N[C@@H]2[C@@H](C(=O)NCCc2ccccc2)[C@@H]1CO (mixture of isomers)	.	.	.	.	7	.	.
O[C@H]1C[C@H](c2ccc(Cl)cc2)N(CC2CCCCC2)C[C@@H]1n1cc(C2CC2)nn1	.	.	-3	.	19	.	.
CCn1c(C)csc1=NC(=O)c1ccccc1	-4	-2	3	-5	1	5	.
Cc1cccc(Nc2nc(N)c([N+](=O)[O-])c(NCc3ccco3)n2)c1	0	53*	-2	25	-60	26	5
CCOC(=O)c1ccc(NC(=O)CN2C(=O)NC3(CCC(C)CC3)C2=O)cc1 (centres undefined)	0	?	4	-11	2	1	.
CCCc1cn(CC[C@@H]2CC[C@H](NC(=O)C3CCC3)[C@@H](CO)O2)nn1	.	.	.	.	4	.	.
NC(=O)CC(NC(=O)Cc1cccc2ccccc12)c1ccc(NCc2ccc(F)cc2)c([N+](=O)[O-])c1 (centres undefined)	-1	32*	0	-3	0	1	-6
COC(=O)c1sccc1NC(=O)COc1cccc(C)c1	1	-18	-5	1	4	3	.
O=C(Nc1ccccc1Cc1ccccc1)C1CC(=O)N(c2ccc3c(c2)OCCO3)C1 (centres undefined)	-1	36*	-3	-8	.	-2	0
COc1ccc(C(=O)Nc2ccccc2-c2nnn(CC(N)=O)n2)cc1	3	44*	3	-1	6	7	3
c1ccc2c(-c3nn[nH]n3)cccc2c1	.	1	2	12	.	-4	.
O=C(NNC(=O)c1ccc(NC(=O)c2ccccc2)cc1)Nc1ccccc1	1	25*	-1	2	.	12	-1
O=C(Cn1c2ccc(F)cc2c2nc3n(c(=O)c21)CCS3)Nc1ccccc1C(F)(F)F	1	50*	-2	-3	.	-9	-5
CO[C@@H]1CC[C@H]2CCOc3ccc(C#N)cc3C(=O)N(C)[C@H](C)C(=O)N(C)C[C@H]1O2	.	.	.	.	2	.	.
CS(=O)(=O)N1[C@@H](C#N)[C@@H](c2ccccc2)[C@@H]1CO	.	.	.	.	-2	.	.
